# Test results from PubChem BioAssay AID686979 (National Center for Advancing Translational Sciences (NCATS), 2013).
# Where “and” joins values, the source holds several entries; their conditions need not be identical. Equal entries are not always repeated. Among all 420,000 compounds or so, about 50,000 (12%) were called active. Not shown: some 26% with an inconclusive outcome. Calls come from the whole dose curve; as a rule, active = well fitted inhibition curve with a large enough effect; inconclusive = small, poorly fitted or top-dose-only effect; inactive = flat fitted curve, though single readings scatter. Only a selection was taken, and actives are over-represented in it overall.
# Assay: qHTS for Inhibitors of human tyrosyl-DNA phosphodiesterase 1 (TDP1): qHTS in cells in presence of CPT; note: nearly all actives have a fitted effect of over 55% in size
# Conditions: chicken DT40 Tdp1-/-;hTDP1 cells + 20 nM CPT, ATP luminescence, 48 h; series mostly up to 46.2 µM; activity change, negative = growth inhibition: at the top concentration
# Summary of the method: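 Chicken DT40 Tdp1-/- cells stably complemented with human TDP1 were seeded at 400 cells/well in medium containing 20 nM camptothecin, exposed to pin-transferred compounds, and grown at 37 °C for at least 48 hr. Viability was read as ATP luminescence.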
# % is set by controls: 0 for no effect and ±100 for the full control effect; potency is the fitted concentration of half-maximal effect.
SMILES,"activity change, negative = growth inhibition",Potency
COc1ccc(S(=O)(=O)N2CCC(C(=O)NCCC(=O)NCc3cccc(OC)c3)CC2)cc1,7.57% (inactive),
COc1cccc(CNS(=O)(=O)c2ccc3c(c2)CC(C)N3C(=O)C2CCC2)c1 (stereo unspecified),,5.8 µM (active) and 7.31 µM (active)
CCn1cc(CCC(=O)NCc2ccc(F)cc2)c2ccccc21,,16.4 µM (active)
CCOC(=O)C1CCC(CN(Cc2ccc(OC)cc2)S(=O)(=O)c2ccc(F)c(C(=O)Nc3cc(C)ccc3C)c2)CC1 (stereo unspecified),-12.5% (inactive),
Cn1nnnc1SCc1cc(=O)[nH]c2ccccc12,1.58% (inactive),
Cc1ccc(NC(=O)COC(=O)CNC(=O)c2ccc(Cl)cc2Cl)cc1S(=O)(=O)N1CCOCC1,16.6% (inactive),
CCc1ccccc1NC(=O)c1ccc2c(c1)CCN2S(C)(=O)=O,9.03% (inactive),
CC(Sc1nnc(-c2ccccc2F)n1C1CC1)C(N)=O (stereo unspecified),0.143% (inactive),
CCCCOc1ccc(C(=O)NCC(=O)OCC(=O)N2CCN(S(=O)(=O)c3ccc(C)cc3C)CC2)cc1,3.37% (inactive),
CCOc1ccc(CCNC(=O)COC(=O)c2ccc(C)c(S(=O)(=O)N3CCOCC3)c2)cc1OCC,-1.47% (inactive),
CC(C)OC(=O)CN1C(=O)C(=O)c2ccccc21,,13 µM (active)
Cc1ccc(OC(=O)c2c(C)nn(-c3ccccc3)c2C)cc1,4.83% (inactive),
Cc1cc(Nc2ccc(C)c(C)c2)n2ncnc2n1,-9.95% (inactive),
O=C(Cn1cnc2c(cnn2-c2ccc(F)cc2)c1=O)NCCc1ccccc1,-16.9% (inactive),
CC1=NNC(=O)C1CCC(=O)N/N=C\c1ccc(Cl)c(Cl)c1 (stereo unspecified),1.5% (inactive),
COc1cc(C)c(CN2CCc3nnc(C(C)NC(=O)c4cccnc4)n3CC2)cc1C (stereo unspecified),-20.5% (inactive),
CCC(C)(C)n1nnnc1C(c1ccc(OC)c(OC)c1)N1CCN(C(=O)c2ccco2)CC1 (stereo unspecified),1.48% (inactive),
CN1OC[C@@H]2CN(C(=O)c3cccnc3)[C@H](c3ccc(N4CCCCC4)cc3)C[C@@H]21,6.47% (inactive),
Cn1cc(C2OC(=O)c3ccccc32)c2ccccc21 (stereo unspecified),-26.2% (inactive),
COc1cccc(N(CC(=O)N2CCc3ccccc3C2)S(C)(=O)=O)c1,-6.48% (inactive),
COc1ccc(CCNC(=O)Nc2ccc3c(c2)c(=O)n(C)n3C)cc1OC,0.818% (inactive),
O=C(NC1CCN(S(=O)(=O)c2ccc(F)cc2)CC1)c1ccccc1,22.4% (inactive),

SMILES,"activity change, negative = growth inhibition",Potency
O=C(/C=C/c1ccccc1)N/C(=C/c1ccccc1)C(=O)Nc1ccccc1O,-12.3% (inactive),
CCN(CC)S(=O)(=O)c1ccc(NC(=O)CN(c2cccc(F)c2)S(C)(=O)=O)cc1,-21.7% (inactive),
CCOC(=O)c1ccccc1C(=O)N1CCOCCOCCOCC1,-5.38% (inactive),
COc1ccc(NC(=O)c2nc(-n3nc(C)cc3C)ccc2Cl)cc1Cl,-23.4% (inactive),
CC(NC(=O)c1cc(Sc2ccc(F)cc2F)nc2ccccc12)c1ccccc1 (stereo unspecified),,13 µM (active)
COc1cccc(OCCn2c(-c3ccc(Br)cc3)nc3ccccc3c2=O)c1,,inactive
CC(=O)Nc1ccc(NC(=O)c2ccc3c(c2)C(=O)N(c2ccccc2C)C3=O)cc1,-2.84% (inactive),
CC(C)[C@@H]1NC(=O)c2cc([N+](=O)[O-])cc(I)c2NCCC[C@@H](C(=O)NC(CC(=O)O)C(N)=O)NC(=O)[C@H](CO)NC1=O (stereo partly specified),-22.2% (inactive),
CN1CCN(c2nc3c(c(=O)[nH]c(=O)n3C)n2Cc2cccc3ccccc23)CC1,-22.5% (inactive),
O=C(Nc1cccc2ccccc12)N1CCN(Cc2ccc3c(c2)OCO3)CC1,-19.1% (inactive),
CS(=O)(=O)c1cccc(-c2ccc3nncn3c2)c1,11.7% (inactive),
Nc1nc(O)c(CC(=O)O)s1,-1.16% (inactive),
Nc1nc(SCC(=O)Nc2ccc(Cl)c([N+](=O)[O-])c2)n[nH]1,-16.2% (inactive),
Cc1ccc2c(c1)N(CC(=O)N1CCC(C)CC1)C(=O)c1cccnc1O2,1.35% (inactive),
COc1cc(OC)cc(C(=O)NCC(=O)N2CCCCCCC2)c1,-3.83% (inactive),
CC1CCCCC1NC(=O)c1cc(=O)[nH]c2ccccc12 (stereo unspecified),-10.8% (inactive),
CC(C)(C)NC(=O)C(=O)NCc1ccncc1,36.2% (inactive),
COCCCNc1nc2ccccc2nc1NS(=O)(=O)c1ccc(F)cc1,-6.29% (inactive),
CC(C)(C)C(=O)c1c(N)[nH]c(C(=O)c2ccccc2)c1-c1ccc(F)cc1,-29.4% (inactive),
CN1C(=O)/C(=C/c2ccc(C(=O)NC3CCCC3)cc2)Oc2ccccc21,,13 µM (active)
Cc1nc(Nc2ccccc2C)c2cnn(C)c2n1,10.9% (inactive),
Cc1nc2cc(C(F)(F)F)ccc2n1CCNc1nc(-c2cc(Cl)c(N)c(Cl)c2)cs1,,23.1 µM (active)

SMILES,"activity change, negative = growth inhibition",Potency
CCC(C)N(C(=O)CSc1ncnc2c1cnn2-c1ccccc1)C1CCS(=O)(=O)C1 (stereo unspecified),-31.3% (inactive),
CSc1nc2ccccc2c(=O)n1Cc1ccc(F)cc1,-1.98% (inactive),
Cc1cc(NC(=O)COC(=O)/C=C/c2ccc(C)o2)no1,-3.15% (inactive),
Cc1ccc(/C=N/NC(=S)NC2CCCCC2)o1,,14.6 µM (active)
Cc1cccc(C)c1N1C(=O)CN(Cc2ccccc2)C1=S,-6.5% (inactive),
CCCCN(C(=O)C1=NN(c2cc(C)ccc2C)C(=O)CC1)c1c(N)n(CCC)c(=O)[nH]c1=O,-5.86% (inactive),
CCOc1ccc(N(Cc2ccccc2)C(=O)c2nc(S(C)(=O)=O)ncc2Cl)cc1,,0.58 µM (active)
CCC(=O)Nc1ccc2c(c1)nc(CCN1CCN(c3ccccn3)CC1)n2C,11.1% (inactive),
Cc1cccc(OCCSc2nc3ccc(NC(=O)COc4ccccc4C)cc3s2)c1,-21.3% (inactive),
COCC1CCCN(C(=O)c2ccc3oc(C(C)C)nc3c2)C1 (stereo unspecified),-8.78% (inactive),
Cc1ccc(S(=O)(=O)/N=C2\C=C(NS(=O)(=O)c3ccc(C)cc3)C(=O)c3ccccc32)cc1,,23.1 µM (active)
O=C(Nc1ccc(Oc2ccccc2)cc1)C1CCN(S(=O)(=O)c2ccc(Cl)cc2)CC1,-17.6% (inactive),
O=C1OC(Cc2ccccc2)C(c2ccccc2)C1=O (stereo unspecified),-6.46% (inactive),
O=C(NCCN1CCOCC1)c1cccc(S(=O)(=O)Nc2ccc(F)cc2)c1,-5.32% (inactive),
COc1ccc(-c2cc(C(=O)NCCCN3CCOCC3)no2)cc1,-4.72% (inactive),
CC1=C(C(=O)N2CCOCC2)CC(CC(=O)NCc2cccc3ccccc23)C(=O)N1CCC1=CCCCC1 (stereo unspecified),-11.8% (inactive),
COCCCNC(=O)CSc1nc2ccc(N3CCOCC3)cc2c(=O)n1CCc1ccccc1,,16.4 µM (active)
Cc1cccc(-n2ncc(Cl)c(Cl)c2=O)c1,,5.17 µM (active)
NC(=O)COc1ccc(C23CC4CC(CC(C4)C2)C3)cc1,-20.8% (inactive),
COc1cc(NC(=O)COc2ccccc2Cl)ccc1NC(=O)C(C)C,-20% (inactive),
C#CCOCCOCCOCCNc1nc(N2CCN(C(=O)Cn3cc(CCO)nn3)CC2)nc(N2CCN(C(=O)Cn3cc(CCCN=C(N)N)nn3)CC2)n1,-17.4% (inactive),
CCN(CC)S(=O)(=O)c1ccc2[nH]cc(C(=O)NCCc3ccccc3)c(=O)c2c1,,14.6 µM (active) and 23.1 µM (active)
